Assay results published in PubChem BioAssay AID1224862 (National Center for Advancing Translational Sciences (NCATS), 2016).
Results filed as inconclusive are left out. Calls of active or inactive are those of the source. Calls follow the shape of the dose curve; as a rule, active = well fitted cell-killing curve with a large enough effect; inconclusive = small, poorly fitted or top-dose-only effect, or effect the other way; inactive = flat fitted curve, though single readings scatter.

assay: Compound cytotoxicity measured by an ATP content assay as a counter-screen for lead compounds in human astrocytoma cell line (SNB-19); details: SNB-19 astrocytoma viability, ATP luminescence; series mostly up to 46.1 µM; activity change, negative = cytotoxicity: at the top concentration
Method: National Center for Advancing Translational Sciences [NCATS] Johns Hopkins University School of Medicine Florida State University Assay Overview: Many compounds can cause cytotoxicity at high compound concentrations. […] The compound cytotoxicity may also cause side effects or toxicity in human. Thus, the compound cytotoxicity needs to be measured in each cell type and each compound incubation time - same as these in the compound screening assay. The compound cytotoxicity can be measured by cell viability assays such as the ATP content assay. We use an ATP content assay kit for cell viability measurement. It measures ATP content (level) in human astrocytoma cell line (SNB-19) using a luminescence readout that is proportional to viable cell numbers. Decrease in the luminescence signal after the compound treatment indicates reduced cell viability and cell death caused by compound treatment.
Assay Protocol Summary: The medium for SNB-19 cells is composed of RPMI 1640 (ATCC, Cat.# 30-2001), 10% fetal bovine serum (FBS) (GE healthcare Life Sciences, Cat.# SH30071.03), and 1% Pen/Strep (Gibco, Cat.# 15140-122). The ATP content assay kit (PerkinElmer, Cat.# 6016731) was used to determine cell viability. The reagent was reconstituted and prepared as described by the manufacturer. Cells were seeded in 384- or 1536-well assay plates and cultured at 37 C with 5% CO2 for 16 to 20 hours. The typical cell seeding density in the 1536-well plate assay is 250 cells/well in 3ul medium for SNB-19 cells in tissue culture treated plates. Compounds were added to cells and incubated for a specific time such as 6, 24, or 72 hours before addition of the reagent mixture of the ATP content assay kit at 1:1 ratio. After incubation at room temperature for 10 minutes, the luminescence intensity in assay plates was measured using a ViewLux plate reader (PerkinElmer). […] The percentage inhibitions of the decreased cell viability by small molecules were then calculated that indicate compound cytotoxicity.

Compound | activity change, negative = cytotoxicity | Potency
O=C(Nc1ncc([N+](=O)[O-])s1)c1cccs1 | -14.7% (inactive) | –
CNC1[C@H](O)C(O[C@@H]2C(O)C(O[C@H]3O[C@H]([C@@H](C)NC)CC[C@H]3N)[C@@H](N)C[C@H]2N)OC[C@]1(C)O (stereo not given in full) | 27.5% (inactive) | –
CCCCCNC(=O)N1CCC(CN(Cc2ccc(Cl)cc2)Cc2ccc([N+](=O)[O-])s2)C1 (stereo not given) | 15.7% (inactive) | –
Cc1ccc(O)c(-n2nc3ccccc3n2)c1 | -13.5% (inactive) | –
Cc1ccc(C(=O)c2ccc(CC(=O)O)n2C)cc1 | 14.3% (inactive) | –
O=C(CS)Nc1ccccc1 | 31.3% (inactive) | –
COCCn1c2c([n+](Cc3cnccn3)c1C)C(=O)c1ccccc1C2=O | – | 0.0155 µM (active)
O=C1NC(=O)C(=Cc2ccc(-c3ccc(F)cc3)o2)S1 | -5.67% (inactive) | –
CC(C)c1ccc2oc3nc(N)c(C(=O)O)cc3c(=O)c2c1 | – | 1.55 µM (active)
NC1CCC(Nc2nc(Nc3ccc(C(=O)N4CCCCC4)cc3)c3ncn(-c4cccc(F)c4)c3n2)CC1 (stereo not given) | 10.2% (inactive) | –
O=C(O)Cc1ccc(-c2ccccc2)cc1 | 9.96% (inactive) | –
Nc1ncnc2c1ncn2[C@@H]1O[C@@H](CO)[C@H](O)[C@H]1O | -8.91% [at 23.8 µM] (inactive) | –
COc1ccc(-c2cc(=O)c3c(O)cc(O)cc3o2)cc1O | 25.9% (inactive) | –
CC(C)OC(=O)CCCC=CC[C@@H]1[C@H](C=C[C@@H](O)COc2cccc(C(F)(F)F)c2)[C@H](O)C[C@@H]1O | -1.19% (inactive) | –
Clc1ccccc1-c1nc(-c2ccncc2)no1 | -16.2% (inactive) | –
CCCCCCCC/C=C/C(=O)O | 28.3% (inactive) | –
CC(=C(CCOC(=O)C(C)C)SSC(CCOC(=O)C(C)C)=C(C)N(C=O)Cc1cnc(C)nc1N)N(C=O)Cc1cnc(C)nc1N | -24.1% (inactive) | –
C=CCCCCCCCCC(=O)O | -4.48% (inactive) | –
C[C@@H]1CCN(C(=O)CC#N)C[C@H]1N(C)c1ncnc2[nH]ccc12 | 14.7% (inactive) | –
CC(C)(C)OC(=O)CN(Cc1ccc(Cl)cc1)Cc1ccc([N+](=O)[O-])s1 | -23.7% [at 88.3 µM] (inactive) | –

Compound | activity change, negative = cytotoxicity | Potency
CCCS(=O)c1ccc2nc(NC(=O)OC)[nH]c2c1 (stereo not given) | 16.2% (inactive) | –
Nc1nc2ccc([N+](=O)[O-])cc2s1 | 14.7% [at 88.3 µM] (inactive) | –
COc1cc(NC(C)CCCN)c2ncccc2c1 (stereo not given) | 7.08% (inactive) | –
O=C(C=CC=Cc1ccc2c(c1)OCO2)N1CCCCC1 | -3.2% (inactive) | –
O=C(O)c1cccc(-c2noc(-c3ccccc3F)n2)c1 | – | 5.48 µM (active)
Cc1ccc(O)c(N=Nc2ccccc2)n1 | – | 7.74 µM (active)
Cc1cc(O)c2c(c1)C(=O)c1cc(O)cc(O)c1C2=O | -13% (inactive) | –
COc1ccc(-c2cc(=S)ss2)cc1 | -1.94% (inactive) | –
CC[C@]1(O)C[C@H]2CN(CCc3c([nH]c4ccccc34)[C@@](C(=O)OC)(c3cc4c(cc3OC)N(C=O)[C@H]3[C@@](O)(C(=O)OC)[C@H](OC(C)=O)[C@]5(CC)C=CCN6CC[C@]43[C@@H]65)C2)C1 | 0.512% (inactive) | –
Oc1ccc(/C=C/c2cc(O)cc(O)c2)cc1 | – | 24.5 µM (active)
CN1CCN(c2cc3c(nn2)Oc2ccccc2N3C)CC1 | 14.2% [at 23.8 µM] (inactive) | –
CN1CC(=O)N2C(Cc3c([nH]c4ccccc34)[C@H]2c2ccc3c(c2)OCO3)C1=O (stereo not given in full) | 12.4% (inactive) | –
O=C1c2ccccc2C(=O)c2c(NCCc3ccc(O)cc3)ccc(NCCc3ccc(O)cc3)c21 | -32.8% (inactive) | –
O=S(=O)(O)c1ccc2nc(-c3ccccc3)[nH]c2c1 | 1.86% (inactive) | –
CC(=O)Oc1ccccc1C(=O)Nc1ncc([N+](=O)[O-])s1 | -25.3% [at 88.3 µM] (inactive) | –
O=C1C(Cl)=C(NCCN2CCOCC2)C(=O)c2ncccc21 | – | 6.15 µM (active)
CC(=NNC(=S)N1CCC1)c1ccccn1 | 10.5% (inactive) | –
COc1ccc(CC2=NN3C([C@@H](CCc4ccccc4)[C@@H](C)O)=NC(C)C3C(=O)N2)cc1OC (stereo not given in full) | 10.1% (inactive) | –
CCC(C(=O)O)c1ccc(N2Cc3ccccc3C2=O)cc1 (stereo not given) | -10.4% (inactive) | –
C[C@H](NC(=O)C(=O)Nc1ccccc1C(C)(C)C)C(=O)N[C@@H](CC(=O)O)C(=O)COc1c(F)c(F)cc(F)c1F | 0.887% (inactive) | –
